Source: PubChem BioAssay
HCV inh: HCV inhibition; Huh7.5.1 HCVcc-Cre infection, luciferase reporter, 44 h; Potency, µM (doses to about 41.8 µM), for the others: top-dose activity change, negative = inhibition, hits mostly inhibitors; 340,000 compounds, 3.4% hits; also: potency is read from the fitted curve at half-maximal effect; % is scaled to controls: 0 for no effect and ±100 for the full control effect
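Seed cells (1,000/well) for 4 h; treat with compound and infect with HCVcc-Cre, moi about 0.5. Incubate 44 h, then detect luciferase activity.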
Pf growth 48h: P. falciparum growth inhibition at 48 hours (one generation). 310,000 compounds, 5.9% hits. AID 504832. P. falciparum luciferase growth in erythrocytes, 48 h. Potency, µM (titrated, usually from 28.7 µM), inactives show top-dose activity change, negative = inhibition, actives largely listed as inhibitors; also: potency is read from the fitted curve at half-maximal effect; % is scaled to controls: 0 for no effect and ±100 for the full control effect
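Read-out is firefly luciferase luminescence from an integrated reporter in P. falciparum, so falling signal marks reduced parasite growth. Infected erythrocytes were at 2% hematocrit and 0.1% parasitemia (final) in Albumax-supplemented RPMI 1640.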
HCMV inh: blocks human cytomegalovirus replication. HFF cells, HCMV-luciferase reporter, 72 h; hits give low values. activity change, negative = inhibition, % at 57.5 µM. 410,000 compounds, 4.5% hits; in the data active = activity change below about -60%; inconclusive = no clear call, values can overlap the other calls; inactive = above about -39%; also: % is scaled to controls: 0 for no effect and ±100 for the full control effect
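Two compound doses tested in HFFs infected with HCMV-luciferase, MOI 1 PFU/cell, 72 h at 37C. Lysate luminescence read with OneGlo; data normalized against buffer-only and 10uM Salinomycin inhibitor controls.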
Pf growth 96h: P. falciparum growth inhibition at 96 hour, primary screen for plastid delayed-death inhibitors; P. falciparum luciferase reporter growth, 96 h; Potency, µM (titrated, usually from 28.7 µM), without a hit: at the highest dose activity change, negative = inhibition, most hits filed as inhibitors; 320,000 compounds, 6.9% hits; AID 504834; also: potency is read from the fitted curve at half-maximal effect; % is scaled to controls: 0 for no effect and ±100 for the full control effect
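Delayed-death screen, second-generation endpoint: infected erythrocytes, 2% hematocrit, 0.05% parasitemia final; 96 hours at 37 C, 5% CO2; luciferase detection reagent; luminescence decrease equals reduced growth.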
Shiga inhibitor: blocks Shiga toxin action in Vero cells. 290,000 compounds, 9.2% hits. inhibition, % at 38.7 µM. AID 2315. Vero cells, Shiga toxin protein synthesis inhibition reporter; in the data active = inhibition mostly above about 28%, no sharp cut-off; inactive = mostly below about 43%; also: 0% is about no effect
CHX counter: counter-screen hit for Shiga toxin inhibitors, cycloheximide. max response, %. 300,000 compounds, 12% hits. cell reporter, cycloheximide protein synthesis inhibition counterscreen. AID 2314; in the data active = max response mostly above about 13%, no sharp cut-off; inactive = mostly below about 14%; also: read at 38.3 µM for the half of the compounds with a filed dose; 0% is about no effect
Active calls of the source: *; i = inactive; ? = inconclusive; · = not tested or not shown; [ ] = dose if it differs, or a comment. This is a sample that favours compounds with a hit; in the whole collection about 21% have one here. Unless noted, calls follow the shape of the dose curve; as a rule, active = well fitted inhibition curve with a large enough effect; inconclusive = small, poorly fitted or top-dose-only effect, or another doubt; inactive = no such curve, though single readings can be large or run the other way.

SMILES	HCV inh	Pf growth 48h	HCMV inh	Pf growth 96h	Shiga inhibitor	CHX counter
COc1ccccc1C(=O)N/C(=C\c1ccccc1)C(=O)NC(C)C(=O)O (stereo not given)	6%	21%	3	9.3µM*	-13	-3
CCOc1ccccc1NC(=O)/C(C#N)=C/c1cccnc1	7%	-23%	29	13µM*	12	-2
OC1CCCC1NCc1ccnc2cc(Cl)ccc12 (stereo not given)	1%	·	-5	·	·	·
CCc1nnc(NC(=O)c2cccc(C(=O)Nc3nnc(CC)s3)n2)s1	1.1µM*	-5%	-92*	9.3µM*	-16	-7
COC(=O)c1sc(NC(=O)c2cc3c(s2)CCCC3)nc1C	?	10%	-15	-2%	26*	34*
CC(C)c1ccc(/C=C2\SC(=S)N(CCC(=O)N3CCCCC3CCO)C2=O)cc1 (stereo not given)	-17%	-13%	-100*	9.3µM*	-11	-6
O=C(c1ccco1)N1CCN(c2ncnc3c2[nH]c2ccccc23)CC1	·	?	·	5%	5	-1
COc1ccc(C2=Nn3c([n+](C)c4ccccc43)SC2)cc1	2.2µM*	0.83µM*	-81*	-23%	-3	3
CC1CCCN(S(=O)(=O)c2ccc(C(=O)Nc3nnc(-c4ccccn4)o3)cc2)C1 (stereo not given)	-14%	-7%	-12	?	2	-5
CCCCNC(=O)c1nc2ccc(Br)cc2nc1-c1cccc(Br)c1	·	·	-6	·	·	·
O=C(CCCn1c(=O)c2ccccc2n(Cc2cccc(Cl)c2)c1=O)NCCc1ccc(Cl)cc1	·	·	-8	·	·	·
CCOc1ccc(-n2nc(CO)c(C(=O)NCC(C)O)n2)cc1 (stereo not given)	·	·	43	·	·	·
COc1ccc(/C=N/Nc2nonc2N)cc1OC	-6%	3%	18	?	3	8
CCc1ccc(NC(=O)C(=S)NC2CCCCC2)cc1	-5%	165%	1	234%	57*	23*
CCCCC[C@]12Cc3cc(OC)c(OC)cc3[C@H](O1)c1c(cc(C)oc1=O)O2	·	5%[5.75 µM]	·	?	i	-3
O=C(Nc1cc(S(=O)(=O)N2CCCCC2)ccc1Cl)C1=NN(c2ccccc2)C(=O)CC1	10%	?	2	?	5	-4
Cc1cc(C(C)(C)C)oc1C(=O)N(CC(=O)NC1CCCC1)c1cccc(C(F)(F)F)c1	?	9.3µM*	·	12µM*	11	2
COc1ccccc1Nc1nc(-c2cccnc2)cs1	?	23%	54	-18%	36*	34*
COc1ccc(OC)c(-c2nc3ccccc3nc2-c2ccccc2)c1	-17%	?	29	?	11	-1
COc1ccc(-c2cc(C(=O)N3CCN(c4ncccn4)CC3)c3ccccc3n2)cc1	?	29%	23	-24%	·	·
Cc1nc(CC(=O)Nc2nc(-c3ccccc3)cs2)cs1	?	45%	-73*	?	80*	29*
O=S(=O)(Nc1nc2ccccc2nc1N1CCc2ccccc2C1)c1ccc(Cl)cc1	6%	41%	109	27%	25*	71*
Cc1cc(NC(=O)CSc2nnc(-c3cccc(F)c3)n2N)no1	7%	17%	-5	-7%	·	·
COc1ccc(C2c3[nH]c4ccccc4c3C[C@H]3C(=O)N(C4CCN(Cc5ccccc5)CC4)CC(=O)N23)c(OC)c1 (stereo not given in full)	?	0.83µM*	46	1µM*	-7	-2
O=C(CN1C2CCCC1CC(NC(=O)C1CCCCC1)C2)NCc1ccc(F)cc1 (stereo not given)	?	?	-24	?	-7	-3
COc1cccc(OC)c1OCc1cc(C2C3CCCC=C3C(C#N)=C(N)C2(C#N)C#N)c(C)cc1C (stereo not given)	-13%	?	-2	9.3µM*	-3	5
COc1cc(Br)c(-c2sc(Nc3ccccc3)n[n+]2-c2ccc(F)cc2)cc1OC	3%	1.9µM*	-19	3.7µM*	-3	-2
